Data: PubChem BioAssay AID1159580 (chemical genetic matrix, 2015)
Where “and” joins values, the source holds several entries; their conditions need not be identical. Equal values may be shown once. In all, about 5,500 compounds went through this assay and about 2,000 (36%) were called active. Inconclusive results (about 18%) are left out. No stated cut-off is given here; in the data, active means normalized growth mostly below about 0.91 (no sharp cut-off); inconclusive means no clear call, values can overlap the other calls; inactive means mostly above about 0.92. Some of the results follow.

Test: chemical genetic growth profiling, strain panel (AID 1159580);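 further: tested at 20 µM; growth read once vehicle control cultures reached saturation at 30 °C; 1 = growth at the plate median or of vehicle wells; lower values mean less growth of the strain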
Settings: S. cerevisiae deletion strains, growth OD

Measured: normalized growth

Cc1onc(-c2ccccc2)c1C(=O)NC1C(=O)N2[C@@H]1SC(C)(C)[C@@H]2C(=O)O (some centres not stated)
active: locus YHR013C, strain ard1, active compounds read low 1.22 [resistant]
inactive: locus YAL013W, strain DEP1, active compounds read low 1.01 | locus YAL021C, strain ccr4, active compounds read low 1.02 | locus YAL026C, strain drs2, active compounds read low 1.01 | locus YAL030W, strain snc1, active compounds read low 1.02 | locus YBL061C, strain skt5, active compounds read low 1.02 | locus YBR009C, strain hhf1, active compounds read low 1.02 | locus YBR021W, strain FUR4, active compounds read low 0.99 | locus YBR023C, strain chs3, active compounds read low 1.02 | locus YBR171W, strain sec66, active compounds read low 1.02 | locus YBR229C, strain ROT2, active compounds read low 1 | locus YBR231C, strain swc5, active compounds read low 1.01 | locus YBR279W, strain paf1, active compounds read low 1.01 | locus YCL011C, strain gbp2, active compounds read low 1.03 | locus YCL016C, strain dcc1, active compounds read low 1.06 | locus YCL029C, strain bik1, active compounds read low 1.02 | locus YCL061C, strain MRC1, active compounds read low 1.02 | locus YCL069W, strain vba3, active compounds read low 1.02 | locus YCR088W, strain abp1, active compounds read low 1.02 | locus YDL005C, strain med2, active compounds read low 1.01 | locus YDL035C, strain GPR1, active compounds read low 1 | locus YDL040C, strain nat1, active compounds read low 1.01 | locus YDL074C, strain BRE1, active compounds read low 1.03 | locus YDL101C, strain DUN1, active compounds read low 1.02 | locus YDL134C, strain PPH21, active compounds read low 1 | locus YDL185W, strain tfp1, active compounds read low 1.01 | locus YDL192W, strain arf1, active compounds read low 1.01 | locus YDR001C, strain nth1, active compounds read low 1.01 | locus YDR069C, strain doa4, active compounds read low 1.01 | locus YDR101C, strain arx1, active compounds read low 1.01 | locus YDR137W, strain rgp1, active compounds read low 1.04 | locus YDR150W, strain NUM1, active compounds read low 1.01 | locus YDR159W, strain sac3, active compounds read low 1 | locus YDR162C, strain NBP2, active compounds read low 1.01 | locus YDR195W, strain ref2 0.996 | locus YDR297W, strain sur2, active compounds read low 1.01 | locus YDR318W, strain mcm21, active compounds read low 1.01 | locus YDR334W, strain swr1, active compounds read low 1.02 | locus YDR335W, strain msn5, active compounds read low 1.02 | locus YDR388W, active compounds read low 1.01 | locus YDR392W, strain spt3, active compounds read low 0.959 | locus YDR502C, strain sam2, active compounds read low 1.01 | locus YEL003W, strain gim4, active compounds read low 0.988 | locus YEL037C, strain rad23, active compounds read low 1.01 | locus YEL061C, strain CIN8 (second series), active compounds read low 1 | locus YEL061C, strain CIN8, active compounds read low 1.01 | locus YER015W, strain faa2, active compounds read low 1.01 | locus YER016W, strain bim1, active compounds read low 1.03 | locus YER110C, active compounds read low 1.01 | locus YER111C, strain swi4, active compounds read low 1.01 | locus YER155C, strain BEM2 (second series), active compounds read low 1.02 | locus YER155C, strain BEM2, active compounds read low 1.01 | locus YER167W, strain BCK2, active compounds read low 1.01 | locus YFR010W, strain ubp6, active compounds read low 1.01 | locus YGL078C, strain dbp3, active compounds read low 0.998 | locus YGL086W, strain mad1, active compounds read low 0.991 | locus YGL167C, strain pmr1, active compounds read low 1.02 | locus YGL173C, strain kem1, active compounds read low 1.01 | locus YGL227W, strain vid30, active compounds read low 1.02 | locus YGL240W, strain doc1, active compounds read low 1.02 | locus YGL248W, strain PDE1, active compounds read low 1 | locus YGL253W, strain hxk2, active compounds read low 1.02 | locus YGR078C, strain PAC10, active compounds read low 1.02 | locus YGR135W, strain pre9, active compounds read low 1.01 | locus YGR229C, strain SMI1, active compounds read low 1 | locus YGR252W, strain gcn5, active compounds read low 0.939 | locus YHR027C, strain rpn1, active compounds read low 1.02 | locus YHR030C, strain SLT2, active compounds read low 1.01 and 0.989 | locus YHR079C, strain IRE1 (second series), active compounds read low 1.01 | locus YHR079C, strain IRE1, active compounds read low 0.965 | locus YHR094C, strain hxt1, active compounds read low 1.01 | locus YHR129C, strain ARP1, active compounds read low 1.01 | locus YHR142W, strain chs7, active compounds read low 1.02 | locus YHR200W, strain rpn10, active compounds read low 1.02 | locus YIL066C, strain RNR3, active compounds read low 1.01 | locus YIL073C, strain SPO22, active compounds read low 1.01 | locus YIL125W, strain kgd1, active compounds read low 1.01 | locus YIR030C, strain dcg1, active compounds read low 1.02 | locus YJL092W, strain hpr5, active compounds read low 1.02 | locus YJL095W, strain BCK1 (second series), active compounds read low 1.02 | locus YJL095W, strain BCK1, active compounds read low 1.01 and 0.989 | locus YJL115W, strain asf1, active compounds read low 1.01 | locus YJL129C, strain trk1, active compounds read low 0.994 | locus YJL134W, strain LCB3, active compounds read low 1.01 | locus YJL154C, strain vps35, active compounds read low 1.02 | locus YJL164C, strain tpk1, active compounds read low 1.02 | locus YJL166W, strain qcr8, active compounds read low 1.03 | locus YJL168C, strain set2, active compounds read low 1 | locus YJL187C, strain SWE1 (second series), active compounds read low 1.01 | locus YJL187C, strain SWE1, active compounds read low 1.02 | locus YJR043C, strain POL32, active compounds read low 1.02 | locus YJR066W, strain TOR1, active compounds read low 0.933
